# LYPLA2 counter: LYPLA2 inhibitors, primary screen, counter-screen for PME1 inhibitor project, biochemical, fluorescence polarization, FP-Rh probe ABPP | Acyl-protein thioesterase 2 (Homo sapiens), O95372 | inhibition, % at 5.9 µM | hit rate 0.38% among 320,000 | AID 2177, 2009 | recombinant LYPLA2;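 active means inhibition above the screen-wide mean plus 3 SD, limit set per campaign, cut at about 26% in these data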;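 further: 0% = LYPLA2 with DMSO and 100% = wells lacking LYPLA2 enzyme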
# PME-1 primary: PME-1 inhibitors via competitive probe labeling, primary screen, biochemical, fluorescence polarization, FP-Rh probe, HTS; Protein phosphatase methylesterase 1 (Homo sapiens), Q9Y570; inhibition, % at 5.9 µM; recombinant PME-1; AID 2130, 2009; hit rate 0.53% among 320,000;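 active means inhibition above the campaign mean of all compounds plus 3 SD, cut at about 26% in these data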;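 further: competitive labeling of PME-1 active site by serine hydrolase directed probe; 0% = PME-1 with DMSO and 100% = wells lacking PME-1 enzyme; inhibitors block probe labeling so polarization falls and inhibition rises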
# Target sequence (Q9Y570 whole entry, looked up): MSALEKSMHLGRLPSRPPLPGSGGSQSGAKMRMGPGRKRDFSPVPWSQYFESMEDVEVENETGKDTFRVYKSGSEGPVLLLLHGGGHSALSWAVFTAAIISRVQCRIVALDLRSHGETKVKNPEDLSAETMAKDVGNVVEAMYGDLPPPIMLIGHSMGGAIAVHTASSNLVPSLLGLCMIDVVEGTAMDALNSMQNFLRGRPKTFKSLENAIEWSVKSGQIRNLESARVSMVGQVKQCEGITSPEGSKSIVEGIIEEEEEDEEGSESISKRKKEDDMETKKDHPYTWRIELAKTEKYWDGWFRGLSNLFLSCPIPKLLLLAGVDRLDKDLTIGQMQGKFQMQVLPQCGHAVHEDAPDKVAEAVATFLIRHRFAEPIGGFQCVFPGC
# Fam108B inh: mouse Fam108B serine hydrolase inhibitors, primary screen, counter-screen for RBBP9 inhibitor project, biochemical, fluorescence polarization; inhibition, % at 9.51 µM; AID 1947, 2009; recombinant Fam108B, FP-Rh probe fluorescence polarization; hit rate 0.33% among 300,000;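 active means inhibition above the screen mean inhibition plus 3 SD, computed separately per campaign, cut at about 18% in these data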;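 further: inhibitors lower polarization as less probe binds the enzyme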
# GSTO1 inh: inhibitors of recombinant GSTO1, primary screen, counter-screen for RBBP9 inhibitor project, biochemical, fluorescence polarization. Glutathione S-transferase omega-1 (Homo sapiens), P78417. activity-based probe fluorescence polarization. inhibition, % at 5.96 µM. hit rate 1.1% among 300,000;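 active means inhibition above the campaign mean inhibition plus 3 SD, cut at about 35% in these data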;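 further: 0% = GSTO1-1 with DMSO and 100% = wells lacking GSTO1-1 enzyme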
# Target sequence (P78417 whole entry, looked up): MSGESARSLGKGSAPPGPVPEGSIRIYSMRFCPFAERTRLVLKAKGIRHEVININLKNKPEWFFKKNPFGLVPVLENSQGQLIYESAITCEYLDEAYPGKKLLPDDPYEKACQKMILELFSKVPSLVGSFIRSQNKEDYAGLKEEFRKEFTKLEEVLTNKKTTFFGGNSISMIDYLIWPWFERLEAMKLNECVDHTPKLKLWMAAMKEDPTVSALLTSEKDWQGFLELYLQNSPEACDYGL
# PAD4 FP inh: human PAD4 inhibitors, primary screen, biochemical, fluorescence polarization, 1536-well format | Protein-arginine deiminase type-4 (Homo sapiens), Q9UM07 | recombinant PAD4, RCA probe fluorescence polarization | inhibition, % at 6.36 µM | hit rate 0.41% among 330,000 | AID 485272, 2010;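 active means percent inhibition above a cutoff equal to the mean of all tested compounds plus 3 SD, cut at about 15% in these data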;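 further: 0% = PAD4 with RCA probe and DMSO and 100% = probe without PAD4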
# LYPLA1 inh: LYPLA1 inhibitors, primary screen, counter-screen for PME1 inhibitor project, biochemical, fluorescence polarization, FP-Rh probe ABPP; Acyl-protein thioesterase 1 (Homo sapiens), O75608; recombinant LYPLA1; inhibition, % at 5.9 µM; hit rate 0.16% among 320,000; AID 2174, 2009;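 active means inhibition above the mean of all tested compounds plus 3 SD, set per campaign, cut at about 14% in these data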;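 further: inhibitors block serine hydrolase probe labeling of LYPLA1 so polarization falls; 0% = enzyme with DMSO and 100% = wells lacking LYPLA1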
# GSTO1 confirm: GSTO1 inhibitor hit confirmation, counter-screen for RBBP9 inhibitor project, biochemical, fluorescence polarization, triplicate; shares compounds with GSTO1 inh; recombinant GSTO1, probe fluorescence polarization; inhibition, % at 5.96 µM; hit rate 54% among 2,400; AID 2176, 2009;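 active means inhibition above the primary screen's cutoff, its mean inhibition plus 3 SD, cut at about 35% in these data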;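 further: loss of polarization as inhibitors block binding of rhodamine sulfonate ester activity probe; 0% = GSTO1 with DMSO and 100% = wells lacking GSTO1 enzyme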
# PAD4 FP conf: human PAD4 inhibitors, confirmation, biochemical, fluorescence polarization. shares compounds with PAD4 FP inh. recombinant PAD4, RCA probe fluorescence polarization. inhibition, % at 6.36 µM. hit rate 28% among 1,200. AID 488796, 2010;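 active means mean inhibition across replicates above the hit cutoff set by the earlier primary screen, cut at about 15% in these data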;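 further: inhibitors block active-site labeling by the probe so polarization falls; 0% = PAD4 with probe and DMSO and 100% = probe without PAD4 enzyme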
# Active calls of the source: *; . = no result given. Hits are enriched below; roughly 1.7% of the tested compounds scored in any of these assays.
SMILES,LYPLA2 counter,PME-1 primary,Fam108B inh,GSTO1 inh,PAD4 FP inh,LYPLA1 inh,GSTO1 confirm,PAD4 FP conf
Cc1nnc(N/N=C/c2cc(C)n(-c3ccc(F)cc3)c2C)n1N,1.5,2.0,1.4,49.7*,29.0*,-2.1,2.4,-0.8
O=C(Nc1ccc2c(c1)CCC2)C1CCN(c2c3c(nc4ncnn24)CCC3)CC1,11.7,-2.4,-0.9,0.3,-0.2,-1.8,.,.
Clc1cccc(C2Nc3cccc4cccc(c34)N2)c1Cl,-0.5,-4.7,9.3,14.3,-5.4,-0.6,.,.
CCC(CC)c1ncc[nH]1,4.1,4.8,5.1,1.1,0.3,0.1,.,.
O=C1N/C(=C\c2ccc(O)cc2)C(=O)c2ccccc21,4.9,15.2,9.4,75.1*,30.2*,-0.1,79.3*,-3.1
CC1(OC(=O)C2CCCC2)C(=O)C=C2C=C(c3ccsc3)N(CCc3ccccn3)C=C2C1=O (centres undefined),0.2,5.9,2.2,48.9*,18.6*,1.7,5.1,-5.4
COc1ccc(N2CCN(C(=O)c3cc(=O)c4cc(C)c(C)cc4o3)CC2)cc1,4.6,9.9,0.9,4.4,-4.1,-0.1,.,.
Cn1nc([N+](=O)[O-])c(C(C#N)c2nc3ccccc3n2C)c(Cl)c1=O (centres undefined),6.0,20.2,9.7,62.6*,25.7*,11.1,30.5,16.8*
CCCCn1c(NS(=O)(=O)c2ccc(C)cc2)c(S(=O)(=O)c2ccccc2)c2nc3ccccc3nc21,-5.7,5.3,0.5,78.3*,36.0*,-4.5,70.7*,-6.9
CC(C)Cn1c(N)c(C(=O)COC(=O)/C=C/c2cccs2)c(=O)n(C)c1=O,8.9,-2.0,0.6,-3.3,-2.9,5.9,.,.
CC1CCN(C(=O)CSc2nnc(-c3ccccc3F)o2)CC1,-1.3,-1.7,6.6,8.8,-2.4,-1.7,.,.
CC(=O)N(C1=C(Cl)C(=O)c2ccccc2C1=O)C1CCCCC1,2.6,9.3,3.5,55.8*,17.2*,0.9,72.8*,11.6
CC1(OC(=O)C2CCCC2)C(=O)C=C2C=C(c3ccsc3)N(Cc3ccccc3)C=C2C1=O (centres undefined),10.0,1.3,0.5,12.1,-9.0,2.8,.,.
CCC(=O)N(c1nnc(SCC(=O)NN2C(=O)NC3(CCCCC3)C2=O)s1)C1CC1,-1.5,-0.2,.,.,-6.1,-0.7,.,.
O=C(N1CCc2[nH]c3ccccc3c2C1)C(F)(F)F,9.8,5.6,14.8,87.8*,57.9*,3.8,6.6,-2.8
CC(=O)c1ccc(OCC(=O)N2CCCC2c2ccc3c(c2)OCCCO3)cc1 (centres undefined),.,.,.,.,5.8,.,.,.
CCN(CC(=O)NCc1ccc(Cl)cc1)C(=O)COc1cccc(C(F)(F)F)c1,-1.4,-5.1,3.6,3.8,0.2,2.4,.,.
O=C1CCCC/C1=C\Nc1ccc(O)cc1,8.6,3.9,2.2,42.3*,43.2*,5.5,5.9,5.5
CC(=O)Nc1ccc(S(=O)(=O)/N=C2\C(=O)c3ccccc3C([O-])=C2n2cc[n+](-c3ccccn3)c2)cc1,8.2,2.9,9.2,76.6*,31.8*,2.2,82.4*,1.6
Nc1cc2nc3ccccc3oc-2cc1=O,9.1,22.3,8.8,68.4*,27.7*,-0.2,50.0*,-1.3
Cc1nnc(N/N=C/c2ccccc2O)n1N,3.4,5.5,4.2,71.7*,41.4*,0.4,31.9,0.6
Cc1ccc(C2C(C#N)=C(N)Oc3n[nH]c(-c4cccs4)c32)cc1 (centres undefined),2.6,-2.1,0.7,39.8*,40.9*,0.3,8.0,-11.9
O=C(c1ccc(S(=O)(=O)N2CCCC2)cc1)N1CCCCCC1,2.9,7.2,2.0,1.0,1.7,-0.6,.,.
O=[N+]([O-])c1ccc(COn2nnc3ccccc32)cc1,2.6,6.2,-6.0,5.7,1.8,1.0,.,.
CC(=O)c1c2c3c(c(Br)ccc3n(C)c1=O)C(=O)c1ccccc1-2,3.2,11.9,12.1,47.6*,19.7*,2.6,28.4,7.6
SMILES,LYPLA2 counter,PME-1 primary,Fam108B inh,GSTO1 inh,PAD4 FP inh,LYPLA1 inh,GSTO1 confirm,PAD4 FP conf
O=c1cc(-c2cccc([N+](=O)[O-])c2)[nH][nH]1,4.5,-5.4,1.3,37.9*,52.0*,-1.9,9.5,-1.6
O=C(NC1=C(NC2CCS(=O)(=O)C2)C(=O)c2ccccc2C1=O)c1ccccc1 (centres undefined),4.2,5.8,1.6,80.8*,26.3*,2.4,71.2*,22.0*
Cc1ccc(C=Nc2ccc(N(C)C)cc2)o1,-1.4,7.1,4.4,82.6*,25.5*,-1.0,1.9,-9.1
CN(C)c1ccc(NC2=C(Cl)C(=O)c3ccccc3C2=O)cc1,7.1,14.5,9.2,93.5*,28.2*,0.0,88.7*,16.1*
O=c1[nH]c(Nc2ccc(F)cc2)cc2ccccc12,6.5,11.4,11.0,66.7*,43.2*,4.7,43.6*,16.6*
COc1ccc(NC(=O)CN(C)CC(=O)NC2CCC(C)CC2)cc1 (centres undefined),7.3,-0.6,.,.,1.7,3.5,.,.
COc1ccc2ccc3c(c2c1)N=C[C@]1(O3)N(C)c2ccccc2C1(C)C,-9.4,44.6*,-0.7,85.8*,52.5*,-6.5,4.1,5.5
Cc1ccccc1/C=N/Nc1nc2ccccc2[nH]1,1.3,-40.5,5.3,-1.8,0.9,1.5,.,.
Oc1cccc(C=NCc2ccccc2)c1O,5.9,2.8,17.0,88.9*,21.2*,-0.8,11.9,-0.4
O=C(c1ccccc1NS(=O)(=O)c1ccc([N+](=O)[O-])cc1[N+](=O)[O-])N1O[C@@H]2C=C[C@H]1C2,.,.,.,.,3.0,.,.,.
O=C(Cc1ccccc1)NCCn1ccc2ccccc21,6.5,-1.2,1.1,-1.0,-0.3,-0.4,.,.
COc1ccc(C(=O)NC(=S)Nc2ccc(CN3CCOCC3)cc2)cc1,10.1,0.4,0.3,-2.5,2.1,3.6,.,.
CCn1c(SCC(=O)Nc2ccc3c(c2)OCO3)nnc1-c1ccccc1O,0.8,-5.6,3.1,7.7,2.3,0.8,.,.
O=c1[nH]c(Nc2ccccc2Cl)cc2ccccc12,2.8,10.1,2.2,39.9*,28.3*,-0.6,31.5,8.6
COc1ccc2c(c1O)-c1ccccc1CCN(C)C2,7.9,-6.1,-1.2,-1.0,-1.1,-1.0,.,.
COc1ccc(NC(=O)N2CCCC(C(=O)NCc3ccccc3F)C2)cc1 (centres undefined),-0.4,2.9,0.3,4.7,-1.6,0.5,.,.
